# Results published in the supplement of paper PMC10037445.
# Where “and” joins values, the source holds several entries; their conditions need not be identical. Identical values can stand only once. ± gives the standard deviation of the averaged measurements. Over roughly 2,900 compounds, “NF-kB SEAP reporter activity, fold change vs agonist alone” has its median near 0.99; the highest 2% begin near 2.6. Shown is part of a subset that was picked to be rich in the highest values.
# Assays:
# RAW-Dual [1] = assay: NF-kB SEAP reporter activity, fold change vs agonist alone; cytotoxicity flag (confluency mask): not cytotoxic; higher = enhanced NF-kB activity
# Summary of the method: (§1)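 After 50 nL of library stock was delivered by pin tool to RAW-Dual macrophages (50,000 cells/well, DMEM, 384-well plates), a PRR agonist was added 1 h later and the plates were kept at 37 °C, 5% CO2. Twenty hours later, IRF was read from supernatant by QuantiLuc luminescence and NF-κB by QuantiBlue absorbance at 620 nm. Reporter activity is stated as fold change over agonist-alone wells. Wells with IncuCyte confluency under 70% of agonist controls in both mask sets were counted as cytotoxic.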
# RAW-Dual [2] = assay: NF-kB SEAP reporter activity, fold change vs agonist alone; higher = enhanced NF-kB activity
# Summary of the method: as §1
# RAW-Dual [3] = assay: NF-kB SEAP reporter activity, fold change vs agonist alone; cytotoxicity flag (confluency mask): cytotoxic (confluency <70% of control); higher = enhanced NF-kB activity
# Summary of the method: as §1
# [4] = agonist: ODN 1826 (TLR9) 0.5 ug/mL
# [5] = agonist: Pam2CSK4 (TLR2/6) 0.1 ug/mL
# [6] = agonist: Pam3CSK4 (TLR2/1) 0.1 ug/mL
# [7] = library stock concentration (final ~1000-fold dilution): 10 mM, cytotoxicity flag (confluency mask): not cytotoxic, agonist: MPLA (TLR4) […]
# [8] = library stock concentration (final ~1000-fold dilution): 10 mM, cytotoxicity flag (confluency mask): not cytotoxic, agonist: Imiquimod (TLR7) […]
structure (smiles),measurement,setting,value
O=C1c2ccc(O)cc2C(=O)c2ccc(O)cc21 (library stock concentration (final ~1000-fold dilution): 10 mM),NF-kB SEAP reporter activity,RAW-Dual [1]; agonist: LPS (TLR4) 0.1 ug/mL,1.38
same,NF-kB SEAP reporter activity,RAW-Dual [1]; [4],1.04
same,NF-kB SEAP reporter activity,RAW-Dual [1]; [5],1.32
same,NF-kB SEAP reporter activity,RAW-Dual [1]; [6],1.16
O=C1c2ccc(O)cc2C(=O)c2ccc(O)cc21,NF-kB SEAP reporter activity,RAW-Dual [2]; [7],1.26
Nc1nc(F)nc2c1ncn2C1OC(COP(=O)(O)O)C(O)C1O (stereo not drawn) (library stock concentration (final ~1000-fold dilution): 10 mM),NF-kB SEAP reporter activity,RAW-Dual [1]; agonist: LPS (TLR4) 0.1 ug/mL,1.14
same,NF-kB SEAP reporter activity,RAW-Dual [1]; [4],1.01
same,NF-kB SEAP reporter activity,RAW-Dual [1]; [5],1
same,NF-kB SEAP reporter activity,RAW-Dual [1]; [6],1.15
Nc1nc(F)nc2c1ncn2C1OC(COP(=O)(O)O)C(O)C1O (stereo not drawn),NF-kB SEAP reporter activity,RAW-Dual [2]; [8],0.903
same,NF-kB SEAP reporter activity,RAW-Dual [2]; [7],1.03
O=C(c1ccccc1)c1ccc2nc(NC(=O)c3csc(C4CCN(c5ncnc6ccsc56)CC4)n3)[nH]c2c1 (library stock concentration (final ~1000-fold dilution): 10 mM),NF-kB SEAP reporter activity,RAW-Dual [1]; agonist: LPS (TLR4) 0.1 ug/mL,2.75 and 2.17
same,NF-kB SEAP reporter activity,RAW-Dual [1]; [4],1.57 and 1.25
same,NF-kB SEAP reporter activity,RAW-Dual [1]; [5],0.384 and 0.435
same,NF-kB SEAP reporter activity,RAW-Dual [1]; [6],0.694 and 0.75
CNC(C)C(=O)NC(C(=O)N1CCCC1C(=O)NC1c2ccccc2CC1OCC#CC#CCOC1Cc2ccccc2C1NC(=O)C1CCCN1C(=O)C(NC(=O)C(C)NC)C1CCCCC1)C1CCCCC1 (stereo not drawn) (library stock concentration (final ~1000-fold dilution): 10 mM water),NF-kB SEAP reporter activity,RAW-Dual [3]; agonist: LPS (TLR4) 0.1 ug/mL,0.764
same,NF-kB SEAP reporter activity,RAW-Dual [3]; [4],1.11
same,NF-kB SEAP reporter activity,RAW-Dual [3]; [5],0.798
same,NF-kB SEAP reporter activity,RAW-Dual [3]; [6],0.718
CNC(C)C(=O)NC(C(=O)N1CCCC1C(=O)NC1c2ccccc2CC1OCC#CC#CCOC1Cc2ccccc2C1NC(=O)C1CCCN1C(=O)C(NC(=O)C(C)NC)C1CCCCC1)C1CCCCC1 (stereo not drawn),NF-kB SEAP reporter activity,"RAW-Dual [2]; library stock concentration (final ~1000-fold dilution): 10 mM water, cytotoxicity flag (confluency mask): cytotoxic (confluency <70% of control), agonist: Imiquimod (TLR7) […]",0.836
same,NF-kB SEAP reporter activity,"RAW-Dual [2]; library stock concentration (final ~1000-fold dilution): 10 mM water, cytotoxicity flag (confluency mask): cytotoxic (confluency <70% of control), agonist: MPLA (TLR4) […]",0.786
CC1(F)C(O)C(CO)OC1n1ccc(=O)[nH]c1=O (stereo not drawn),NF-kB SEAP reporter activity,RAW-Dual [2]; [7],1.02
CC1(F)C(O)C(CO)OC1n1ccc(=O)[nH]c1=O (stereo not drawn) (library stock concentration (final ~1000-fold dilution): 10 mM),NF-kB SEAP reporter activity,RAW-Dual [1]; agonist: LPS (TLR4) 0.1 ug/mL,1.26
same,NF-kB SEAP reporter activity,RAW-Dual [1]; [4],0.945
same,NF-kB SEAP reporter activity,RAW-Dual [1]; [5],0.82
same,NF-kB SEAP reporter activity,RAW-Dual [1]; [6],0.78
CC1COCCN1c1cc(-c2ccnn2C)c2ccnc(-c3ccn[nH]3)c2n1.Cl (stereo not drawn) (library stock concentration (final ~1000-fold dilution): 10 mM),NF-kB SEAP reporter activity,RAW-Dual [1]; agonist: LPS (TLR4) 0.1 ug/mL,1.89
same,NF-kB SEAP reporter activity,RAW-Dual [1]; [4],0.957
same,NF-kB SEAP reporter activity,RAW-Dual [1]; [5],1.09
same,NF-kB SEAP reporter activity,RAW-Dual [1]; [6],1.19
CC1COCCN1c1cc(-c2ccnn2C)c2ccnc(-c3ccn[nH]3)c2n1.Cl (stereo not drawn),NF-kB SEAP reporter activity,RAW-Dual [2]; [8],1.48
same,NF-kB SEAP reporter activity,RAW-Dual [2]; [7],2.05
CC(C)NCC(O)COc1cccc2ccccc12.Cl (stereo not drawn) (library stock concentration (final ~1000-fold dilution): 10 mM),NF-kB SEAP reporter activity,RAW-Dual [1]; agonist: LPS (TLR4) 0.1 ug/mL,0.913
same,NF-kB SEAP reporter activity,RAW-Dual [1]; [4],0.94
same,NF-kB SEAP reporter activity,RAW-Dual [1]; [5],0.822
same,NF-kB SEAP reporter activity,RAW-Dual [1]; [6],1.08
CC(C)NCC(O)COc1cccc2ccccc12.Cl (stereo not drawn),NF-kB SEAP reporter activity,RAW-Dual [2]; [8],1.07
same,NF-kB SEAP reporter activity,RAW-Dual [2]; [7],1.04
CNCCN(C)Cc1c[nH]nc1-c1ccc(OC2CC(OCCC3CCOCC3)C2)cc1.Cl.Cl (stereo not drawn),NF-kB SEAP reporter activity,RAW-Dual [2]; [8],0.935
same,NF-kB SEAP reporter activity,RAW-Dual [2]; [7],1.07
CNCCN(C)Cc1c[nH]nc1-c1ccc(OC2CC(OCCC3CCOCC3)C2)cc1.Cl.Cl (stereo not drawn) (library stock concentration (final ~1000-fold dilution): 10 mM),NF-kB SEAP reporter activity,RAW-Dual [1]; agonist: LPS (TLR4) 0.1 ug/mL,0.836
same,NF-kB SEAP reporter activity,RAW-Dual [1]; [4],0.674
same,NF-kB SEAP reporter activity,RAW-Dual [1]; [5],0.874
same,NF-kB SEAP reporter activity,RAW-Dual [1]; [6],0.586
CCCOc1ccc(CCc2nc3cc(-c4c(C)noc4C)ccc3n2CCN2CCOCC2)cc1.Cl (library stock concentration (final ~1000-fold dilution): 10 mM),NF-kB SEAP reporter activity,RAW-Dual [1]; agonist: LPS (TLR4) 0.1 ug/mL,2.48
same,NF-kB SEAP reporter activity,RAW-Dual [1]; [4],1.9
same,NF-kB SEAP reporter activity,RAW-Dual [1]; [5],0.609
same,NF-kB SEAP reporter activity,RAW-Dual [1]; [6],1.04
COc1ccc(CCc2nc3cc(-c4c(C)noc4C)ccc3n2CC(C)N2CCOCC2)cc1Cl (stereo not drawn) (library stock concentration (final ~1000-fold dilution): 10 mM),NF-kB SEAP reporter activity,RAW-Dual [1]; agonist: LPS (TLR4) 0.1 ug/mL,4.47
same,NF-kB SEAP reporter activity,RAW-Dual [1]; [4],2.49
same,NF-kB SEAP reporter activity,RAW-Dual [1]; [5],1.06
same,NF-kB SEAP reporter activity,RAW-Dual [1]; [6],2.27
COc1ccc(CCc2nc3cc(-c4c(C)noc4C)ccc3n2CC(C)N2CCOCC2)cc1Cl (stereo not drawn),NF-kB SEAP reporter activity,RAW-Dual [2]; [8],1.51
same,NF-kB SEAP reporter activity,RAW-Dual [2]; [7],2.65
CCCOc1ccc(CCc2nc3cc(-c4c(C)noc4C)ccc3n2CCN2CCOCC2)cc1.Cl,NF-kB SEAP reporter activity,RAW-Dual [2]; [8],1.53
same,NF-kB SEAP reporter activity,RAW-Dual [2]; [7],1.98
Cc1nc2cc(F)c(F)cc2n1-c1cncc(Nc2ccc(C(F)(F)F)cc2)n1 (library stock concentration (final ~1000-fold dilution): 10 mM),NF-kB SEAP reporter activity,RAW-Dual [1]; agonist: LPS (TLR4) 0.1 ug/mL,1.36
same,NF-kB SEAP reporter activity,RAW-Dual [1]; [4],1.31
same,NF-kB SEAP reporter activity,RAW-Dual [1]; [5],0.571
same,NF-kB SEAP reporter activity,RAW-Dual [1]; [6],0.582
Cc1nc2cc(F)c(F)cc2n1-c1cncc(Nc2ccc(C(F)(F)F)cc2)n1,NF-kB SEAP reporter activity,RAW-Dual [2]; [8],1.56
same,NF-kB SEAP reporter activity,RAW-Dual [2]; [7],1.33
CC1=CC2(O)OC3(CC2=C(C)C)C(C)CCC13 (stereo not drawn) (library stock concentration (final ~1000-fold dilution): 10 mM),NF-kB SEAP reporter activity,RAW-Dual [1]; agonist: LPS (TLR4) 0.1 ug/mL,1.04 ± 0.043
same,NF-kB SEAP reporter activity,RAW-Dual [1]; [4],0.938 ± 0.07
same,NF-kB SEAP reporter activity,RAW-Dual [1]; [5],0.963 ± 0.062
same,NF-kB SEAP reporter activity,RAW-Dual [1]; [6],1.06 ± 0.049
CC1=CC2(O)OC3(CC2=C(C)C)C(C)CCC13 (stereo not drawn),NF-kB SEAP reporter activity,RAW-Dual [2]; [8],0.957 ± 0.03
same,NF-kB SEAP reporter activity,RAW-Dual [2]; [7],1.03 ± 0.025
CCc1cc2c(cc1N1CCC(N3CCOCC3)CC1)C(C)(C)c1[nH]c3cc(C#N)ccc3c1C2=O.Cl,NF-kB SEAP reporter activity,"RAW-Dual [2]; library stock concentration (final ~1000-fold dilution): 2 mM, cytotoxicity flag (confluency mask): not cytotoxic, agonist: MPLA (TLR4) […]",1.31
CCc1cc2c(cc1N1CCC(N3CCOCC3)CC1)C(C)(C)c1[nH]c3cc(C#N)ccc3c1C2=O.Cl (library stock concentration (final ~1000-fold dilution): 2 mM),NF-kB SEAP reporter activity,RAW-Dual [1]; agonist: LPS (TLR4) 0.1 ug/mL,1.71
same,NF-kB SEAP reporter activity,RAW-Dual [1]; [4],1.17
same,NF-kB SEAP reporter activity,RAW-Dual [1]; [5],1.15
same,NF-kB SEAP reporter activity,RAW-Dual [1]; [6],1.15
O=C(O)c1ccc(/C=C2/SC(=S)N(Cc3cccc(C(F)(F)F)c3)C2=O)cc1 (library stock concentration (final ~1000-fold dilution): 10 mM),NF-kB SEAP reporter activity,RAW-Dual [1]; agonist: LPS (TLR4) 0.1 ug/mL,0.619
same,NF-kB SEAP reporter activity,RAW-Dual [1]; [4],0.737
same,NF-kB SEAP reporter activity,RAW-Dual [1]; [5],0.832
same,NF-kB SEAP reporter activity,RAW-Dual [1]; [6],0.5
O=C(O)c1ccc(/C=C2/SC(=S)N(Cc3cccc(C(F)(F)F)c3)C2=O)cc1,NF-kB SEAP reporter activity,RAW-Dual [2]; [8],0.954
same,NF-kB SEAP reporter activity,RAW-Dual [2]; [7],0.727
COc1cc(OCc2cccc(-c3ccccc3)c2C)cc(OC)c1CN1CCCCC1C(=O)O (stereo not drawn) (library stock concentration (final ~1000-fold dilution): 10 mM),NF-kB SEAP reporter activity,RAW-Dual [3]; agonist: LPS (TLR4) 0.1 ug/mL,1.21
same,NF-kB SEAP reporter activity,RAW-Dual [3]; [4],0.794
same,NF-kB SEAP reporter activity,RAW-Dual [3]; [5],1.03
same,NF-kB SEAP reporter activity,RAW-Dual [3]; [6],1.17
